The results in this text go back to article PMC7862700, “An all-to-all approach to the identification of sequence-specific readers for epigenetic DNA modifications on cytosine”.

Common to all, as to experiment: DAPPL (digital affinity profiling via proximity ligation, sequencing); 10 mM Tris-HCl pH 7.5, 50 mM NaCl, 1 mM DTT, 4% glycerol, room temperature, 30 min; GST-TFs on glutathione beads, 16-mer random dsDNA library, 0.1% formaldehyde crosslink after washing; high values mean tight binding
For one assay, the target named is T1, FLI1 (Homo sapiens, UniProt Q01543 1-452).
T1 sequence: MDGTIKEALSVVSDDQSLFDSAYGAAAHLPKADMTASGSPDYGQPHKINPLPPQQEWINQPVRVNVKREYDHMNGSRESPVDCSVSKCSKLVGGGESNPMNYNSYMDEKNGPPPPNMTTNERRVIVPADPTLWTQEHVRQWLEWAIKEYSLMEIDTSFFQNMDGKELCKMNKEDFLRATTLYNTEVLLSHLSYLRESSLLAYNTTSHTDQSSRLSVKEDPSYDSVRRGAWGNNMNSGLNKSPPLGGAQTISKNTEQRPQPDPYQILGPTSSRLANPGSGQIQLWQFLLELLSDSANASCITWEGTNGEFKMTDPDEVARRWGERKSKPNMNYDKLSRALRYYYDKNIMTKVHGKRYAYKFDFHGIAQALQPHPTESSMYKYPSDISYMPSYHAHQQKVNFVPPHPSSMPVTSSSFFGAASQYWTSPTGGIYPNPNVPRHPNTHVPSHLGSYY
The settings on record: protein: recombinant; tags: N-terminal GST; dsDNA, one strand shown. In outline: (§1)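 Pools of DNA-barcoded human transcription factors, expressed in yeast as GST fusions on glutathione beads and combined with a tag-only sample, were incubated with 200 nmole of a 16-mer random double-stranded DNA library. Incubation took 30 min at room temperature in Tris/NaCl/DTT/glycerol buffer and was followed by washing, 0.1% formaldehyde crosslinking, proximity ligation (BsaI/T4 ligase, 1 h, 37 °C), PCR amplification and sequencing on an Illumina NextSeq500. Binding signal is the ratio of a hexamer's read frequency for a factor to its frequency for the tag-only sample.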

The target in another assay is T2, ELK1 (Homo sapiens, UniProt P19419 1-428).
T2 sequence: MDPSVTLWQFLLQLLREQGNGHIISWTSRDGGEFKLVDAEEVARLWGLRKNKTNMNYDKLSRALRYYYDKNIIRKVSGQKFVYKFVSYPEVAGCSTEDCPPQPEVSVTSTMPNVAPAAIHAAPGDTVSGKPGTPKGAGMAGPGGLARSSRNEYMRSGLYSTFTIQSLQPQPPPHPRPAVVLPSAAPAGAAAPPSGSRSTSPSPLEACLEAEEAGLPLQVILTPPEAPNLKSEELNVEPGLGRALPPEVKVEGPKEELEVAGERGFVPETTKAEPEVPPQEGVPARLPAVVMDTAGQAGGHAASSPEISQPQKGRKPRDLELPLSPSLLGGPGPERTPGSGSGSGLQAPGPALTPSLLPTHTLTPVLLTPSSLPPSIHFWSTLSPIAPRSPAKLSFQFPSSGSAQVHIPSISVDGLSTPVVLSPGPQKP
The settings on record: protein: recombinant; tags: N-terminal GST; dsDNA, one strand shown. Summed up: as §1

The target in the next assay is T3, GABPA (Homo sapiens, UniProt Q06546 1-454).
T3 sequence: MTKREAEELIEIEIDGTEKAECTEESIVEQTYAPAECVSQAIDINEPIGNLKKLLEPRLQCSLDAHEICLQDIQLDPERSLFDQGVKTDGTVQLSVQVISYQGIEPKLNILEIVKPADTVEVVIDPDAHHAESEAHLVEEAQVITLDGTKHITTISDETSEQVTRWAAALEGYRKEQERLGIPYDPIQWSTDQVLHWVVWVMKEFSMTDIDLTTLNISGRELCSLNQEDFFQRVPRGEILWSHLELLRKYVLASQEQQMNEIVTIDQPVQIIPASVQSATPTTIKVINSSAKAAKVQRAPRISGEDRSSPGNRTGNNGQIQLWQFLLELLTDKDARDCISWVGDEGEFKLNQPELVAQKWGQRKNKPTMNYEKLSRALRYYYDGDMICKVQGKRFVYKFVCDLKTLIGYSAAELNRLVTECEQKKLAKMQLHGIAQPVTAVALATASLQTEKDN
The settings on record: protein: recombinant; tags: N-terminal GST; dsDNA, one strand shown. Summed up:
as §1

The next assay deals with T4, ERG (Homo sapiens, UniProt P11308 1-479).
T4 sequence: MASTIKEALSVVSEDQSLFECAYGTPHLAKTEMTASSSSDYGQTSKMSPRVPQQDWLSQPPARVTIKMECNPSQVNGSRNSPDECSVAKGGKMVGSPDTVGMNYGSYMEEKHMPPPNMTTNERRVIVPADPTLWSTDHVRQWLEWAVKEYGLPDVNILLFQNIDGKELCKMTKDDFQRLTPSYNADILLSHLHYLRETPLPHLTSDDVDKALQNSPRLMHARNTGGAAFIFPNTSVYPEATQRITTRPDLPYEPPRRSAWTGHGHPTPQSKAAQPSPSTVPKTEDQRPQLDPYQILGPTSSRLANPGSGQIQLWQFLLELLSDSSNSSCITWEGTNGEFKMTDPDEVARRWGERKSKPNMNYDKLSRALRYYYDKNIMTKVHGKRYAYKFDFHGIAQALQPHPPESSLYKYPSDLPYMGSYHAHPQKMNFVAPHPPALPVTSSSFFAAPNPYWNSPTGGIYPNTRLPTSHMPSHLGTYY
The settings on record: protein: recombinant; tags: N-terminal GST; dsDNA, one strand shown. In outline: as §1

Another assay addresses ELF1 (Homo sapiens, UniProt P32519 1-619). To be noted: protein: recombinant; tags: N-terminal GST; dsDNA, one strand shown. In outline:
as §1

For a further assay, the target named is T5, EHF (Homo sapiens, UniProt Q9NZC4 1-300).
T5 sequence: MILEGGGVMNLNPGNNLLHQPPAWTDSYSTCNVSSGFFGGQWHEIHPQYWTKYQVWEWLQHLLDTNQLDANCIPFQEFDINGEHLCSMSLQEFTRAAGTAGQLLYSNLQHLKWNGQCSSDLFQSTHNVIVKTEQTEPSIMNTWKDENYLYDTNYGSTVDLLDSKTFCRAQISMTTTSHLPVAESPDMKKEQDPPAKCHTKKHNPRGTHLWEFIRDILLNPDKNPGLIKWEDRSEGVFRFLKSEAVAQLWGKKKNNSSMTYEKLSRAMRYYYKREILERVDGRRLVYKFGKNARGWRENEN
To be noted: protein: recombinant; tags: N-terminal GST; dsDNA, one strand shown. In outline: as §1

The target in a further assay is SPI1 (Homo sapiens, UniProt P17947 1-270). To be noted: protein: recombinant; tags: N-terminal GST; dsDNA, one strand shown. Summed up:
as §1

A further assay addresses SPIB (Homo sapiens, UniProt Q01892 1-262). The settings on record: protein: recombinant; tags: N-terminal GST; dsDNA, one strand shown. Summed up:
as §1

For a further assay, the target named is T6, ELK3 (Homo sapiens, UniProt P41970 1-407).
T6 sequence: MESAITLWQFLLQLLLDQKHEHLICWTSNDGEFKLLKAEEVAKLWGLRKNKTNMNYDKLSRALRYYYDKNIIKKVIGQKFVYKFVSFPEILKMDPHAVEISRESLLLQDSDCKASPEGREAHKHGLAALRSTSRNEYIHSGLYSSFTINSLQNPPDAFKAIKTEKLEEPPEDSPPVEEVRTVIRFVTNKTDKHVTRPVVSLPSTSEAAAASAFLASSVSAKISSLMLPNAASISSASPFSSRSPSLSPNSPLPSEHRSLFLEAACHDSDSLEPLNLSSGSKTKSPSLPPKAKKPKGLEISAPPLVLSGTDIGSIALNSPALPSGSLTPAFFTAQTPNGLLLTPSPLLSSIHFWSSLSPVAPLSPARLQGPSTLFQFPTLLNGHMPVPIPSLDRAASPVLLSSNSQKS
To be noted: protein: recombinant; tags: N-terminal GST; dsDNA, one strand shown. In outline: as §1

The next assay deals with T7, FEV (Homo sapiens, UniProt Q99581 1-238).
T7 sequence: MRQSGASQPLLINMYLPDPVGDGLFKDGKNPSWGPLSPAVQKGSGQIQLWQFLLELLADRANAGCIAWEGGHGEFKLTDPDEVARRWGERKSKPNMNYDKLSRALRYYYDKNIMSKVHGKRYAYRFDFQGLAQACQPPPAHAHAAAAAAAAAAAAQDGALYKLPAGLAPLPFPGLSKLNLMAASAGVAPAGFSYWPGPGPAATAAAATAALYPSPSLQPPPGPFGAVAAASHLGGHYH
To be noted: protein: recombinant; tags: N-terminal GST; dsDNA, one strand shown. Summed up:
as §1

The next assay deals with ETV5 (Homo sapiens, UniProt P41161 1-510). The settings on record: protein: recombinant; tags: N-terminal GST; dsDNA, one strand shown. In outline:
as §1

In the next assay the target is HSF1 (Homo sapiens, UniProt Q00613 1-529). To be noted: protein: recombinant; tags: N-terminal GST; chain copies: 3; dsDNA, one strand shown. In outline:
as §1

The target of a further assay is T8, SPIC (Homo sapiens, UniProt Q8N5J4 1-248).
T8 sequence: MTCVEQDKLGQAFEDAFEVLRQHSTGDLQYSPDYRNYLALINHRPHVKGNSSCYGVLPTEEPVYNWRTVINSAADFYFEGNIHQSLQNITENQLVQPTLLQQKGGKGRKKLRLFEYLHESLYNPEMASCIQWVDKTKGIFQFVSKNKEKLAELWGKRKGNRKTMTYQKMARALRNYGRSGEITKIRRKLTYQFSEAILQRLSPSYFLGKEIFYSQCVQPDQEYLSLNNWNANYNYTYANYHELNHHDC
The settings on record: protein: recombinant; tags: N-terminal GST; dsDNA, one strand shown. Summed up:
as §1

The next assay addresses ELF4 (Homo sapiens, UniProt Q99607 1-663). To be noted: protein: recombinant; tags: N-terminal GST; dsDNA, one strand shown. In outline: as §1
The next assay deals with T9, ELK4 (Homo sapiens, UniProt P28324-2 1-405).
T9 sequence: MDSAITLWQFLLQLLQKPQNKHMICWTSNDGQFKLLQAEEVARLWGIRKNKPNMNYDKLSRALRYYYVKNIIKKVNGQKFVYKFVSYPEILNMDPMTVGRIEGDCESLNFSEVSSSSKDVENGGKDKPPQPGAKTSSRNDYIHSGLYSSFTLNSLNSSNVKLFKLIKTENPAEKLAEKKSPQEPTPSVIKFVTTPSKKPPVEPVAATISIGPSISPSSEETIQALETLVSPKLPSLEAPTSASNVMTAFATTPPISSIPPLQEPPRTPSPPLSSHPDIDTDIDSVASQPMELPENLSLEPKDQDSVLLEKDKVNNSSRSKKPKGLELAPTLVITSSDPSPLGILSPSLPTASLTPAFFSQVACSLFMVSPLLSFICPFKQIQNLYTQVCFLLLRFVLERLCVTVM
To be noted: protein: recombinant; tags: N-terminal GST; dsDNA, one strand shown. In outline:
as §1

The target in the next assay is T10, ETV2 (Homo sapiens, UniProt O00321 1-342).
T10 sequence: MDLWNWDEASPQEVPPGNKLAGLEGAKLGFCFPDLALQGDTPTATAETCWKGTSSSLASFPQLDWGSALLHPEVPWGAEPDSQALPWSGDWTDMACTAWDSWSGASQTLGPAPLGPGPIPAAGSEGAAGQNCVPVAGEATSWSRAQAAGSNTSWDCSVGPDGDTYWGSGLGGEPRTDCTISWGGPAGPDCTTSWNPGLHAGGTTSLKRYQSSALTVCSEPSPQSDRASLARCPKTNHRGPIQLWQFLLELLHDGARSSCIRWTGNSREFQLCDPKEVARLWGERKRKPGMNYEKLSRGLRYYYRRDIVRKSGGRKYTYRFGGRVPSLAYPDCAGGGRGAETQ
To be noted: protein: recombinant; tags: N-terminal GST; dsDNA, one strand shown. In outline: as §1

A further assay addresses T11, ELF3 (Homo sapiens, UniProt P78545 1-371).
T11 sequence: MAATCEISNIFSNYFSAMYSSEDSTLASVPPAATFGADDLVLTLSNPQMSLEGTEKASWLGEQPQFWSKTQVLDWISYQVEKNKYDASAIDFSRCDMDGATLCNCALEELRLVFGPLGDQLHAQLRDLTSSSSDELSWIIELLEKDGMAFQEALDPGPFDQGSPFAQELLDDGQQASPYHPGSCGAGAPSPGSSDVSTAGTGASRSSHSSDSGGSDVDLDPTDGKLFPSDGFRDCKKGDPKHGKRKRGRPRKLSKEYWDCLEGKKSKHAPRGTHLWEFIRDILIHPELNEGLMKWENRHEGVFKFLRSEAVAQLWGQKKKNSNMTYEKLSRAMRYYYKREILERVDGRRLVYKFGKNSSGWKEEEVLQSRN
The settings on record: protein: recombinant; tags: N-terminal GST; dsDNA, one strand shown. In outline:
as §1

For a further assay, the target named is CRX (Homo sapiens, UniProt O43186 1-299). To be noted: protein: recombinant; tags: N-terminal GST; dsDNA, one strand shown. Summed up: as §1
A further assay has as its target ETV1 (Homo sapiens, UniProt P50549 1-477). To be noted: protein: recombinant; tags: N-terminal GST; dsDNA, one strand shown. Summed up: as §1

ETV1, sequence (P50549 whole entry): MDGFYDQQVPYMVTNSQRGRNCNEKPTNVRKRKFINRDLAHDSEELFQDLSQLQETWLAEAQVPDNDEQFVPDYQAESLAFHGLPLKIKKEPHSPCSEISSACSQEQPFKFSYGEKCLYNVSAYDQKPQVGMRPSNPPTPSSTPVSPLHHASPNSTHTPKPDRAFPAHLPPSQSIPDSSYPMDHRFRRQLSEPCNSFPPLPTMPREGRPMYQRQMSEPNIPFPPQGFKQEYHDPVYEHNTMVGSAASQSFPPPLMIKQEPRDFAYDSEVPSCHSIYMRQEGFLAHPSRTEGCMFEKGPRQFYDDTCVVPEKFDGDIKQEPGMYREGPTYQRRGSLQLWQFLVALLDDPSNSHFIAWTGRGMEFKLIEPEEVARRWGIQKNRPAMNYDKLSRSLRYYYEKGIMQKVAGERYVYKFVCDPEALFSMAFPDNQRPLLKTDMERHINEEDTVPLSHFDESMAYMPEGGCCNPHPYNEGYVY
ETV5, sequence (P41161 whole entry): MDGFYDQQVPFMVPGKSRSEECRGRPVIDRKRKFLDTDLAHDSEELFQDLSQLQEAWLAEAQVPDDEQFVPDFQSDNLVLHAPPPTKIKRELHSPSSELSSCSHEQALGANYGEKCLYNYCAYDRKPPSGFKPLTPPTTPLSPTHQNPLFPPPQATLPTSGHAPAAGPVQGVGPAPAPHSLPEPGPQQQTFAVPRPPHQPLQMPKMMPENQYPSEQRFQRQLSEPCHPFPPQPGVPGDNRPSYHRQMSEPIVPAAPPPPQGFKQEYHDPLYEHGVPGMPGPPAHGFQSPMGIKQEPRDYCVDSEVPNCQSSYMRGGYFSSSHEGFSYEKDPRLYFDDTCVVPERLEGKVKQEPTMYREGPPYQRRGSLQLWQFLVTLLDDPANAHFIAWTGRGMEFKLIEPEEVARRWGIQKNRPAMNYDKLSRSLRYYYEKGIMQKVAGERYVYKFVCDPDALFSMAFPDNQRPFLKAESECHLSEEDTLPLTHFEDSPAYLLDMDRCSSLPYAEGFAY
HSF1, sequence (Q00613 whole entry): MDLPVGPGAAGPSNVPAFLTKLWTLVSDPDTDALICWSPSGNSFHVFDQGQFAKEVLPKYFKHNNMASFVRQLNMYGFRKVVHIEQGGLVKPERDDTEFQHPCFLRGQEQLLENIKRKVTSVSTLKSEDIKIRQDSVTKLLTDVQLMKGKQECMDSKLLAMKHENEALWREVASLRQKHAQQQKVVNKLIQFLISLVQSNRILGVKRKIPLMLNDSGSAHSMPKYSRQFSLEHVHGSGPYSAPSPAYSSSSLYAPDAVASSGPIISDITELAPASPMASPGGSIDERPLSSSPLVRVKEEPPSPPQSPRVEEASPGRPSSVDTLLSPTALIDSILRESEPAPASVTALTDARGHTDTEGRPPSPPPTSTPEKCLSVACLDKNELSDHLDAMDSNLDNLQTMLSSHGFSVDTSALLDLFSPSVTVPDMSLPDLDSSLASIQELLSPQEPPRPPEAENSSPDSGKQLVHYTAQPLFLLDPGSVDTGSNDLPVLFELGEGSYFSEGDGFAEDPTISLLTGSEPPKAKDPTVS
SPIB, sequence (Q01892 whole entry): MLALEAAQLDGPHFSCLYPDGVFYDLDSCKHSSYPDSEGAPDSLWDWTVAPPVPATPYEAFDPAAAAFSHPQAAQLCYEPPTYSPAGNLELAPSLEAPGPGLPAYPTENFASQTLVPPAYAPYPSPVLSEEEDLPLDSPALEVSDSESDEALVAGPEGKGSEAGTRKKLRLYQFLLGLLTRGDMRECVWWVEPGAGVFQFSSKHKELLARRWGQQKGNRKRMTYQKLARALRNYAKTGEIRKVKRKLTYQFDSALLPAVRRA
ELF4, sequence (Q99607 whole entry): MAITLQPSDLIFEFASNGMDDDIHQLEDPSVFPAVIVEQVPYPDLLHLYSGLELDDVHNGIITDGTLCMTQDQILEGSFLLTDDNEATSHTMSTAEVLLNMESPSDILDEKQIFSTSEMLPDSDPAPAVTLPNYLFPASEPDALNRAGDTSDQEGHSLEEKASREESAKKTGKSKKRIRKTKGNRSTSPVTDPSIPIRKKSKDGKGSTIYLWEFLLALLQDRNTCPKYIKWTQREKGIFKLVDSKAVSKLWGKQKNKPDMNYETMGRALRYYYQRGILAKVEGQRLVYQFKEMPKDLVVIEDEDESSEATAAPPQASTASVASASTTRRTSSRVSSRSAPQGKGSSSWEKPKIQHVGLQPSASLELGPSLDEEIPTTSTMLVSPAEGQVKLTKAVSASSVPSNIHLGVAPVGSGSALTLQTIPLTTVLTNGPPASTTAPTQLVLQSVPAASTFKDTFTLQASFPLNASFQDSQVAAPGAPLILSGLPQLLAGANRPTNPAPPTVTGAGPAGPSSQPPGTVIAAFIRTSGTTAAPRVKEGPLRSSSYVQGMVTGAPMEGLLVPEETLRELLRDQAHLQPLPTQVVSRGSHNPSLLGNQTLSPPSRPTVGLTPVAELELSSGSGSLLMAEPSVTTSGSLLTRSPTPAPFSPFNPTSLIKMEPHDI
CRX, sequence (O43186 whole entry): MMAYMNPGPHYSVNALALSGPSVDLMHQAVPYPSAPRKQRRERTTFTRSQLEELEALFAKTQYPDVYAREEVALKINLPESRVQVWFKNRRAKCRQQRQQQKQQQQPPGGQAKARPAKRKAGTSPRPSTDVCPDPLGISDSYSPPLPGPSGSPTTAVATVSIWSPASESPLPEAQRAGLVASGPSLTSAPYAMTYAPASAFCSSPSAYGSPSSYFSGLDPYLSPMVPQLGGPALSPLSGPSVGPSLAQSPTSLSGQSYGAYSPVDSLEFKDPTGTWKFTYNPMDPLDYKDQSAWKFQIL
ELF1, sequence (P32519 whole entry): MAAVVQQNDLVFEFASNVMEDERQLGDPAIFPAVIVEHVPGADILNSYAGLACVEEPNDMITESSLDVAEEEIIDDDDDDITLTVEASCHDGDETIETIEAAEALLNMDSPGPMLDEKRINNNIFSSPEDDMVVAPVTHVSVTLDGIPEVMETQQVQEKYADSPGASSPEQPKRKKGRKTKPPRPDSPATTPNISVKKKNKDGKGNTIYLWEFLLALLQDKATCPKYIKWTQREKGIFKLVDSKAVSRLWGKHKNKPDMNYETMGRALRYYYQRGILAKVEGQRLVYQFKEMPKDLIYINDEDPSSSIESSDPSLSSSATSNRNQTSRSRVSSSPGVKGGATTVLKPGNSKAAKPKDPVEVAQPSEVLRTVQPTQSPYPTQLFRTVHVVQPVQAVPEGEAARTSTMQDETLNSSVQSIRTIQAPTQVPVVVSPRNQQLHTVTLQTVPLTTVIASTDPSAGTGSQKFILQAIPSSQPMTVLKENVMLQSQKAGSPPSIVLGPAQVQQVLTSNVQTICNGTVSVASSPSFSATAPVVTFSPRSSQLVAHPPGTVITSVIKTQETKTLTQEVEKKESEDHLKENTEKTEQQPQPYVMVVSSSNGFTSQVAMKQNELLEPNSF

Take CTCACT: the binding signal was 1.61 fold enrichment (6-mer frequency, TF over GST control) in the assay with FLI1; 1.76 fold enrichment (6-mer frequency, TF over GST control) with ELK1; 1.59 fold enrichment (6-mer frequency, TF over GST control) in the assay with GABPA; 1.57 fold enrichment (6-mer frequency, TF over GST control) with ERG; 1.49 fold enrichment (6-mer frequency, TF over GST control) in the assay with ELF1; 1.56 fold enrichment (6-mer frequency, TF over GST control) in the assay with EHF. Moreover, the binding signal with SPI1 was 1.68 fold enrichment (6-mer frequency, TF over GST control); with SPIB, 1.66 fold enrichment (6-mer frequency, TF over GST control); with ELK3 it was 1.5 fold enrichment (6-mer frequency, TF over GST control); with FEV it was 1.63 fold enrichment (6-mer frequency, TF over GST control); with ETV5, 1.4 fold enrichment (6-mer frequency, TF over GST control); with HSF1, 1.36 fold enrichment (6-mer frequency, TF over GST control). Besides, the binding signal with SPIC was 1.57 fold enrichment (6-mer frequency, TF over GST control); with ELF4 it was 1.53 fold enrichment (6-mer frequency, TF over GST control); with ELK4, 1.38 fold enrichment (6-mer frequency, TF over GST control); in the assay with ETV2 it was 1.51 fold enrichment (6-mer frequency, TF over GST control); in the assay with ELF3, 1.63 fold enrichment (6-mer frequency, TF over GST control); with CRX, 1.27 fold enrichment (6-mer frequency, TF over GST control). Besides, the binding signal with ETV1 is 1.49 fold enrichment (6-mer frequency, TF over GST control).
